Consider 24 compounds from PubChem BioAssay (Tox21).

Values joined by “and” are separate entries in the source; they are usually repeats but may differ in a detail not shown here. Equal entries are not always repeated. Inconclusive results are not listed. More than one record can exist for a structure, and the calls need not agree. Active and inactive are the calls of the source. Unless noted, calls come from the whole dose curve; as a rule, active = well fitted curve in the direction sought with a large enough effect in the repeat runs; inconclusive = weak or mixed curves; inactive = no such curve, though single readings can be large; an effect the other way counts as inactive or inconclusive.

Assay [1] has as its target Peroxisome proliferator-activated receptor delta (Homo sapiens) (UniProt Q03181). Description: qHTS assay to identify small molecule agonists of the peroxisome proliferator-activated receptor delta (PPARd) signaling pathway (AID 743212; calls by dose curve). In short, it runs like this: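 GeneBLAzer PPARd UAS-bla HEK293H cells (beta-lactamase reporter under UAS control), plated and rested 5 h at 37 C, then exposed to compounds in DMSO at 37 C; LiveBLAzer B/G FRET substrate added, 2 h room temperature, fluorescence read.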
(qHTS replaces the single test concentration by a dilution series.)

A short description of assay [2]: qHTS assay to identify small molecule antagonists of the peroxisome proliferator-activated receptor delta (PPARd) signaling pathway - cell viability counter screen (AID 743213). Note: nearly all actives have a fitted effect of over 50% in size. Note: potency is the fitted concentration of half-maximal effect. Put shortly:
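HEK293H cells with the PPARd UAS-bla reporter, co-treated 17 h at 37 C with compounds and L165041 (300 nM final), were lysed with CellTiter-Glo. Luminescence indicated viable cell content.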

In assay [3] the target is Peroxisome proliferator-activated receptor delta (Homo sapiens) (UniProt Q03181). Description: qHTS assay to identify small molecule antagonists of the peroxisome proliferator-activated receptor delta (PPARd) signaling pathway (AID 743215; active = well fitted inhibition curve with a large enough effect in the signal ratio in the repeat runs, not every such curve was filed as active; the % refers to the signal ratio;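 note: cells stimulated with agonist L165041 at 300 nM final during compound exposure; series mostly up to about 62 µM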). Put shortly:
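PPARd UAS-bla HEK293H cells were pre-incubated 5 h at 37 C, then given test compounds in DMSO plus agonist L165041 (300 nM final). After 17 h at 37 C, beta-lactamase FRET substrate was added; fluorescence read after 2 h at room temperature.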

Assay [4] is described as follows: qHTS assay to identify small molecule agonists of the farnesoid-X-receptor (FXR) signaling pathway - cell viability counter screen (AID 743218). Note: nearly all actives have a fitted effect of over 45% in size. In short, it runs like this: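 FXR-UAS-bla HEK 293T cells, plated 5 h at 37 C, were exposed to compounds for 16 h at 37 C. CellTiter-Glo was then added to the same wells as the bla readout; luminescence read after 30 min at room temperature.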

Assay [5] is described as follows: qHTS assay to identify small molecule agonists of the vitamin D receptor (VDR) signaling pathway - cell viability counter screen (AID 743224). Note: nearly all actives have a fitted effect of over 50% in size. Note: potency is the fitted concentration of half-maximal effect. Put shortly: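 VDR-bla cells were preincubated 4 h at 37C/5% CO2, then exposed to compounds for 16 h. After the 2 h room-temperature bla FRET read, CellTiter-Glo was added to the same wells and luminescence read after 30 min.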

For assay [6], the target named is Bile acid receptor (Homo sapiens) (UniProt Q96RI1). Kind of assay: qHTS assay to identify small molecule agonists of the farnesoid-X-receptor (FXR) signaling pathway (AID 743220; active = well fitted activation curve with a large enough effect in the signal ratio in the repeat runs, not every such curve was filed as active; the % refers to the signal ratio). In short, it runs like this:
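Beta-lactamase reporter under UAS control in GeneBLAzer FXR HEK 293T cells (5000/well) measured with LiveBLAzer FRET substrate after 2 h at room temperature. Compound exposure lasted 16 h at 37C.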

A short description of assay [7]: qHTS assay to identify small molecule antagonists of the farnesoid-X-receptor (FXR) signaling pathway - cell viability counter screen (AID 743221; active = well fitted cell-killing curve with a large enough effect in the repeat runs, not every such curve was filed as active; note: nearly all actives have a fitted effect of over 50% in size). In short, it runs like this: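 In GeneBLAzer FXR-UAS-bla HEK 293T cells stimulated with 50 uM chenodeoxycholic acid (final), compounds acted for 16 h at 37 C. Viability was assessed afterwards by CellTiter-Glo luminescence.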

The target in assay [8] is Vitamin D3 receptor (Homo sapiens) (UniProt P11473). Kind of assay: qHTS assay to identify small molecule agonists of the vitamin D receptor (VDR) signaling pathway (AID 743222; calls by dose curve). Put shortly: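 VDR-bla cells were plated 4 h at 37C/5% CO2, then exposed to compounds in DMSO for 16 h. After LiveBLAzer B/G FRET substrate addition and 2 h at room temperature, beta-lactamase reporter fluorescence was read.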

Assay [9] shares this target. Kind of assay: qHTS assay to identify small molecule antagonists of the vitamin D receptor (VDR) signaling pathway (AID 743223; active = well fitted inhibition curve with a large enough effect in the signal ratio in the repeat runs, not every such curve was filed as active; the % refers to the signal ratio). Put shortly: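 Agonist 1alpha,25-dihydroxyvitamin D3 (3 nM in well) was added with each compound to VDR-bla cells preincubated 4 h. Cells stood 16 h at 37C, then FRET substrate 2 h at room temperature; fluorescence intensity recorded.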

Sequence of Peroxisome proliferator-activated receptor delta (Homo sapiens) (Q03181 whole entry, looked up): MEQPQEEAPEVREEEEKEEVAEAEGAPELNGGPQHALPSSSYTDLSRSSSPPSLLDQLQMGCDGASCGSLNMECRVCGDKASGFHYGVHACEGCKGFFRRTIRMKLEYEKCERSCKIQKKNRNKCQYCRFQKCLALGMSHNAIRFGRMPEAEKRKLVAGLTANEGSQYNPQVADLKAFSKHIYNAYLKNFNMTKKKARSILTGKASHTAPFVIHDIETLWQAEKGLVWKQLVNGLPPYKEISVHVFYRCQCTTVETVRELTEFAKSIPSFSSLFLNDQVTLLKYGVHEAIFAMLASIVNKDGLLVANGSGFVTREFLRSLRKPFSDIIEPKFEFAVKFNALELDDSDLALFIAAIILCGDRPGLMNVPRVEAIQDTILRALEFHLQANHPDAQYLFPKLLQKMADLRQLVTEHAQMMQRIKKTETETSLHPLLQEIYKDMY
Sequence of Vitamin D3 receptor (Homo sapiens) (P11473 whole entry, looked up): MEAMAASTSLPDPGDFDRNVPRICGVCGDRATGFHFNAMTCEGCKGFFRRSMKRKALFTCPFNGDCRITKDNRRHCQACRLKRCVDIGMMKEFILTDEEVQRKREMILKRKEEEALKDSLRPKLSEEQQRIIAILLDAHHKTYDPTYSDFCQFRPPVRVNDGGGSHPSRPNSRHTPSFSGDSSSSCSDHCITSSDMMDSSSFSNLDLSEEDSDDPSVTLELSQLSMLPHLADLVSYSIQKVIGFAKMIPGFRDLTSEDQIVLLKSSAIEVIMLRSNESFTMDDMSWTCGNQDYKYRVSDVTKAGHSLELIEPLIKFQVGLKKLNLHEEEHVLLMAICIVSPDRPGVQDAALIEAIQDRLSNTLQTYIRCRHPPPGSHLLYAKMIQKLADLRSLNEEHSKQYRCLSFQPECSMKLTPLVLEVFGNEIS
Sequence of Bile acid receptor (Homo sapiens) (Q96RI1 whole entry, looked up): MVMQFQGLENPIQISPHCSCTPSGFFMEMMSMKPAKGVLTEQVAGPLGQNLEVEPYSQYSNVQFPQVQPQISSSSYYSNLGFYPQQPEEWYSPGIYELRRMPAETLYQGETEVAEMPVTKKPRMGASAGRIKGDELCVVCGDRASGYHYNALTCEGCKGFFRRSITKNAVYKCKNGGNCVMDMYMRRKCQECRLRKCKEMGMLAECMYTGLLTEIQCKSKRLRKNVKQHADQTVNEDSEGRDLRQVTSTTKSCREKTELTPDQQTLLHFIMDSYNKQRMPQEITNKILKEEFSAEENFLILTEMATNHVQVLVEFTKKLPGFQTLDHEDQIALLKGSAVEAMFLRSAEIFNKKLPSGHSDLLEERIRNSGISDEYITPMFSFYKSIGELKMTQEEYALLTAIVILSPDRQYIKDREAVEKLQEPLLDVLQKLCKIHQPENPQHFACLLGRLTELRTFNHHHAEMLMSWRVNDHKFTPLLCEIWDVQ

`[Na+]`: the compound was called inactive in [1] and in [3]. Also, the Potency result in assay [2], in assay [4] and in assay [5] was “inactive” in each case.

For the compound `C=CC(=O)OCCCC`, the compound was classed as inactive in [1], in assay [3], in [6], in [8] and in [9]. Further, the Potency result in assay [2], in assay [4], in assay [7] and in assay [5] was “inactive” throughout.

For `C[C@]12C=CC(=O)C=C1CC[C@H]1[C@@H]3C[C@@H](O)[C@](O)(C(=O)CO)[C@@]3(C)C[C@H](O)[C@@]12F`, the call in assay [1], in assay [3] and in [8] was inactive. Moreover, the Potency entry in [2], in assay [4], in assay [7] and in assay [5] was “inactive” each time.

Consider `COC(=O)c1ccc(C)cc1`, for which the result in [1], in [3], in assay [6], in assay [8] and in [9] was inactive. Moreover, the Potency result in assay [2], in assay [4] and in assay [5] was “inactive” each time.

Regarding `CC(=O)Nc1ccc2c(c1)Cc1cc(NC(C)=O)ccc1-2`, the result in assay [1], in assay [3], in [8] and in assay [9] was inactive. In addition, the Potency result in assay [2], in [4], in [7] and in assay [5] was “inactive” in each case.

In the case of `CC1=CC(C)(C)Nc2ccccc21`, the compound was called inactive in assay [1], in assay [3] and in [8]. Besides, the Potency result in [2], in assay [4], in assay [7] and in [5] was “inactive” each time.

For `Nc1ccc(N)c(Cl)c1`, the result in assay [1], in assay [3] and in assay [8] was inactive. Besides, the Potency result in assay [2], in [4], in [7] and in [5] was “inactive” each time.

Turning to `C[C@]12CC[C@@H]3c4ccc(O)cc4CC[C@H]3[C@@H]1CC[C@H]2O`, the compound was classed as inactive in [1], in [3] and in [8]. The Potency entry in assay [2], in [4], in assay [7] and in assay [5] was “inactive” each time.

As for `Oc1c(Cl)ccc(Cl)c1Cl`, the compound was called inactive in [1], in assay [3], in assay [6], in assay [8] and in [9]. The Potency result in assay [2], in [4] and in assay [5] was “inactive” throughout.

For `O=C1OC2(c3ccccc31)c1cc(I)c(O)c(I)c1Oc1c2cc(I)c(O)c1I`, the outcome in assay [1], in [3] and in assay [9] was inactive. Also, the Potency entry in [2] was “inactive and 33.4 µM (active)”; in assay [5] it was “inactive and 26.5 µM (active)”. The Potency entry in assay [4] and in assay [7] was “inactive” throughout.

Take `C1COCCN1`: the compound was classed as inactive in [1], in assay [3] and in assay [8]. For the same compound, the Potency entry in assay [2], in assay [4], in [7] and in assay [5] was “inactive” throughout.

In the case of `CC/C=C\C/C=C\C/C=C\CCCCCCCC(=O)O`, the compound was classed as inactive in assay [1], in assay [6] and in assay [8]. Also, the Potency result in assay [2] is “inactive and 34.7 µM (active)”; in assay [5] it was “inactive and 49 µM (active)”. The Potency result in assay [4] is “inactive”.

As for `CC1(C)C(C=C(Cl)Cl)C1C(=O)OCc1cccc(Oc2ccccc2)c1` (centres undefined), the outcome in assay [1], in assay [3], in assay [8] and in assay [9] was inactive. For the same compound, the Potency entry in [2], in [4], in assay [7] and in assay [5] was “inactive” throughout.

On to `Cc1ccc(S(=O)(=O)NCl)cc1`, for which the outcome in [1] and in assay [3] was inactive. In addition, the Potency result in assay [2], in assay [4], in assay [7] and in [5] was “inactive” in each case.

On to `COC(=O)CC(=O)OC`, for which the call in [1], in assay [3], in [8] and in [9] was inactive. For the same compound, the Potency entry in assay [2], in [4] and in assay [5] was “inactive” in each case.

Consider `O=C(O)CCCCCCCCCCCC(=O)O`, for which the call in assay [1], in [3], in [6], in [8] and in assay [9] was inactive. For the same compound, the Potency result in assay [2], in assay [4], in assay [7] and in [5] was “inactive” each time.

On to `CN(C)/N=N/c1nc[nH]c1C(N)=O`, for which the result in assay [1], in assay [3] and in assay [6] was inactive. For the same compound, the Potency result in assay [2], in assay [4] and in [5] was “inactive” in each case.

For the compound `Nc1ccc2c(c1)C(=O)c1ccccc1C2=O`, the call in [1] and in assay [3] was inactive. In addition, the Potency entry in assay [2], in [4], in assay [7] and in [5] was “inactive” in each case.

Turning to `CCCCCCCCCCCCCO`, the call in assay [1], in [3], in [8] and in assay [9] was inactive. Also, the Potency entry in [2], in assay [4], in [7] and in [5] was “inactive” throughout.

In the case of `IC(I)I`, the call in assay [1], in assay [3] and in assay [6] was inactive. The Potency entry in assay [2], in assay [4], in assay [7] and in assay [5] was “inactive” each time.

Take `CCCCCCCCCCCCO`: the result in [1], in assay [3], in assay [6] and in assay [8] was inactive. For the same compound, the Potency result in assay [2], in [4], in assay [7] and in [5] was “inactive” each time.

In the case of `O=C(O)c1cc(=O)[nH]c(=O)[nH]1`, the compound was called inactive in [1] and in [3]. The Potency entry in assay [2], in assay [4], in [7] and in assay [5] was “inactive” each time.

Regarding `[O-]/[N+](=N\O)c1ccccc1`, the result in assay [1], in [3] and in [8] was inactive. Moreover, the Potency result in [2], in [4], in [7] and in assay [5] was “inactive” throughout.

On to `CC(=O)Oc1ccc(C(c2ccc(OC(C)=O)cc2)c2ccccn2)cc1`, for which the outcome in assay [1] and in assay [3] was inactive. In addition, the Potency entry in [2], in [4] and in assay [5] was “inactive” in each case.
